Sfp inh – blocks B. subtilis Sfp PPTase activity; Q9F4F7; Biochemical Sfp PPTase activity, qHTS; Potency, µM, for the others: largest response in the series, negative = inhibition, most hits filed as inhibitors; actives 3.5% (n = 310,000);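 also: the enzyme is Sfp with the accession as filed and its product quenches rhodamine fluorescence; 0% = enzyme reaction without inhibitor and -100% = no enzyme wells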
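Reaction rates are the 30-min fluorescence difference (ex 525, em 598 nm) in wells containing 15 nM Sfp, 5 uM rhodamine-CoA and 12.5 uM BHQ-2-YbbR at pH 7.6 with 10 mM MgCl2.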
VDR inh – inhibitors of human vitamin D receptor. actives 0.93% (n = 400,000). Potency, µM, for the others: max response, negative = inhibition, usual class: inhibitors. P11473. VDR-SRC2-3 peptide fluorescence polarization, 2 h. AID 504847
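Inhibition of the VDR/SRC2-3 peptide interaction is quantified by fluorescence polarization. Compounds (23 nl, pintool) incubate with the reagents for 2 hours at ambient room temperature.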
rTrxR1 inhibitor – blocks rat thioredoxin reductase 1 | O89049 | recombinant rTrxR1, NADPH fluorescence consumption, selenite substrate | Potency, µM (series often up to 114 µM), for inactives: top-dose activity change, negative = inhibition, hits mostly inhibitors | actives 1% (n = 390,000) | AID 588453; also: nearly all actives have a fitted effect of over 65% in size
Target sequence (O89049 whole entry, looked up): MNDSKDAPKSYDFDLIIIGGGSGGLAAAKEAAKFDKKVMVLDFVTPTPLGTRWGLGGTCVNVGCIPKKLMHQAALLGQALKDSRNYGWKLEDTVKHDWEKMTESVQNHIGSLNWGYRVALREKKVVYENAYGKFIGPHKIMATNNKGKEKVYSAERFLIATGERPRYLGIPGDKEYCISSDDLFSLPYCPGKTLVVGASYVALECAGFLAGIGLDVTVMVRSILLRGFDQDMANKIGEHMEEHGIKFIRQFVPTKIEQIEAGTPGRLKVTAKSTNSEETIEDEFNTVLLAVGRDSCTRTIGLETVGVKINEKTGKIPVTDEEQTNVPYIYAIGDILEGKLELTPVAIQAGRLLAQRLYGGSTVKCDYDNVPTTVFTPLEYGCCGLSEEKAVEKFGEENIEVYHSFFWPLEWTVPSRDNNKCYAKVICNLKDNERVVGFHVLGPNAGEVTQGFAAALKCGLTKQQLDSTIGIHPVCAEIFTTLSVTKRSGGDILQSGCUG
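Rat TrxR1 (90 nM in the dispensed reagent) was pre-reduced with 400 uM NADPH for 5 min at room temperature, then incubated with compound for 15 min. After 400 uM selenite was added, NADPH fluorescence (Ex 340/Em 450 nm) was followed for 8 min.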
PLK1 PBD block – blocks phosphopeptide binding to human PLK1 polo-box domain; P53350; Plk1 PBD binding of FITC phosphopeptide, fluorescence polarization; Potency, µM, inactives show max response, negative = inhibition, actives largely listed as inhibitors; actives 2.8% (n = 360,000); AID 720504; also: series mostly up to about 57 µM; nearly all actives have a fitted effect of over 65% in size
TrxR1 substrate – substrates of rat thioredoxin reductase 1; O89049; purified TrxR1 substrate turnover, NADPH consumption readout; Potency, µM (titrated, usually from 114 µM), for the others: top-dose activity change, negative = substrate turnover; actives 0.01% (n = 390,000); AID 588456; also: nearly all actives have a fitted effect of over 50% in size
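Rat TrxR1, dispensed at 90 nM, was prereduced with 400 uM NADPH (final) for 5 min at ~22 deg C, then incubated with compound 15 min before 400 uM selenite. A first-read NADPH fluorescence drop versus no-compound background flagged substrates.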
IDH1 R132H inh – blocks human mutant IDH1 R132H enzyme. IDH1-R132H enzyme, NADPH consumption, diaphorase/resazurin fluorescence. Potency, µM (series often up to 76.6 µM), for inactives: top-dose activity change, negative = inhibition, hits mostly inhibitors. actives 0.093% (n = 390,000); also: nearly all actives have a fitted effect of over 65% in size
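IDH1-R132H (0.5 ug/mL dispensed) in pH 7.5 Tris buffer was preincubated 30 min with compound, then given a substrate mix of 0.016 mM NADPH and 2 mM alpha-KG for 80 min at room temperature; remaining NADPH was read by diaphorase/resazurin fluorescence.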
Active calls of the source: *; [ ] = remark or other dose. The list is not random: actives were taken first. Their share in the collection is about 5.2%. Calls follow the shape of the dose curve; as a rule, active = well fitted curve in the direction sought with a large enough effect; inconclusive = small, poorly fitted or top-dose-only effect, or another doubt; inactive = no such curve, though single readings can be large; an effect the other way counts as inactive or inconclusive. Unless noted, % is scaled to controls: 0 for no effect and ±100 for the full control effect; potency is read from the fitted curve at half-maximal effect.

O=C(O)c1cc(S(=O)(=O)Nc2ccc3oc(=O)sc3c2)ccc1O was read as Sfp inh 40µM*, VDR inh 79µM*, rTrxR1 inhibitor 12%[57.1 µM], PLK1 PBD block 6.7µM*, TrxR1 substrate 4%[57.1 µM] and IDH1 R132H inh 3%.
Cc1[nH]n(-c2ccccc2)c(=O)c1C(C[N+](=O)[O-])c1ccc(Br)cc1 (stereo not drawn) was read as Sfp inh -24%, VDR inh inconclusive, rTrxR1 inhibitor inconclusive, PLK1 PBD block 27µM*, TrxR1 substrate 9%[57.1 µM] and IDH1 R132H inh 0%.
Screening CCOC(=O)c1cc(S(=O)(=O)Nc2cc(F)ccc2C)[nH]n1 returned VDR inh 7%, rTrxR1 inhibitor 20%[57.1 µM], TrxR1 substrate -3%[57.1 µM] and IDH1 R132H inh -7%.
`CCc1nn2c(=O)cc(COc3ccc(NC(=O)c4ccco4)cc3)nc2s1` gave Sfp inh 3%, VDR inh -9%, rTrxR1 inhibitor inconclusive, PLK1 PBD block 27µM*, TrxR1 substrate 1%[57.1 µM] and IDH1 R132H inh 1%.
Screening COCc1[nH]nc2c1C(c1ccsc1)C(C#N)=C(N)O2 (stereo not drawn) returned Sfp inh 1%, VDR inh -4%, rTrxR1 inhibitor -19%, PLK1 PBD block 27µM*, TrxR1 substrate -2% and IDH1 R132H inh 5%.
Screening NC(=S)NCCC[C@H](N)C(=O)O returned Sfp inh 56µM*, VDR inh 50µM*, rTrxR1 inhibitor 16%[57.1 µM] and TrxR1 substrate 4%[57.1 µM].
`CCOC(=O)C1CCCN(C(=O)Cc2ccc(C)cc2)C1` (stereo not drawn) gave Sfp inh 9%, VDR inh 4%, rTrxR1 inhibitor 8%, PLK1 PBD block 27µM*, TrxR1 substrate 3% and IDH1 R132H inh 6%.
N#Cc1ccsc1NC(=O)c1cccc([N+](=O)[O-])c1 was read as Sfp inh 40µM*, VDR inh -11%, rTrxR1 inhibitor 18%[57.1 µM], PLK1 PBD block -17%, TrxR1 substrate -3%[57.1 µM] and IDH1 R132H inh -3%.
COc1ccc2[nH]c3c(=O)n(CCCC(=O)NC4CCC(C)CC4)c(=S)[nH]c3c2c1 (stereo not drawn) was read as Sfp inh 8%, VDR inh 15%, rTrxR1 inhibitor 31%, PLK1 PBD block -3%, TrxR1 substrate 2% and IDH1 R132H inh -2%.
Screening CC1(C)CCCN(C(=O)c2coc(=O)c(Br)c2)C1 returned Sfp inh -4%, VDR inh -9%, rTrxR1 inhibitor inconclusive, PLK1 PBD block 11µM*, TrxR1 substrate 140% and IDH1 R132H inh 0%.
O=S(=O)(c1ccc2ccccc2c1)N1CCOCC1 was read as Sfp inh 16%, VDR inh -24%, rTrxR1 inhibitor 17%, PLK1 PBD block -5%, TrxR1 substrate 4% and IDH1 R132H inh -6%.
`O=C1CC[C@H](C(=O)O)N1` gave Sfp inh 10% and VDR inh 0%.
COc1ccc(C(=S)N2CCN(c3ccccc3Cl)CC2)cc1OC was read as Sfp inh 35µM*, VDR inh inconclusive, rTrxR1 inhibitor -13%[57.1 µM], PLK1 PBD block 9.5µM*, TrxR1 substrate -11%[57.1 µM] and IDH1 R132H inh 4%.
For C=CC(=O)Oc1ccc(N2Cc3ccccc3C2=O)cc1 the results were VDR inh inconclusive, rTrxR1 inhibitor 3.5µM*, PLK1 PBD block inconclusive, TrxR1 substrate -2% and IDH1 R132H inh -5%.
For CCCCOC(=O)CSC1=C(C#N)C(c2ccccc2OCC)C(C#N)C(=O)N1 (stereo not drawn) the results were Sfp inh -9%, VDR inh 14%, rTrxR1 inhibitor inconclusive, PLK1 PBD block -14%, TrxR1 substrate -10%[57.1 µM] and IDH1 R132H inh inconclusive.
`Cc1ccccc1NC(=O)c1ccc2c(c1)C(=O)N(CC(C)C)C2=O` gave Sfp inh 14%, VDR inh 4%, rTrxR1 inhibitor 19%, PLK1 PBD block -6%, TrxR1 substrate 4% and IDH1 R132H inh 0%.
O=C(COc1cccc(Br)c1)N/N=C1\CCSC1 was read as Sfp inh 11%, VDR inh inconclusive, rTrxR1 inhibitor 2%[57.1 µM], PLK1 PBD block 21µM*, TrxR1 substrate 0%[57.1 µM] and IDH1 R132H inh -3%.
For Cc1ccc(S(=O)(=O)N2CCC(C(=O)N[C@@H](C)C(=O)NC3CCCCC3)CC2)cc1 the results were Sfp inh 15%, VDR inh -22%, rTrxR1 inhibitor 6%, PLK1 PBD block -8%, TrxR1 substrate 2% and IDH1 R132H inh 7%.
CC(C)CSC1=NSC2=NC(=O)/C(=C\c3cccs3)C(=N)N12 was read as Sfp inh 23%, VDR inh -16%, rTrxR1 inhibitor -4%[57.1 µM], PLK1 PBD block inconclusive, TrxR1 substrate 2%[57.1 µM] and IDH1 R132H inh 1%.
For N#C/C(=C\c1cc([N+](=O)[O-])c(N2CCOCC2)cc1N1CCOCC1)c1nc2ccccc2[nH]1 the results were Sfp inh -1%, VDR inh -7%, rTrxR1 inhibitor -16%, PLK1 PBD block 3%, TrxR1 substrate -17% and IDH1 R132H inh 4%.
`O=C(COC(=O)c1cccc(F)c1)Nc1cccc(S(=O)(=O)N2CCCCC2)c1` gave PLK1 PBD block -5% and IDH1 R132H inh 6%.
Screening Nc1cc2c(cc1O)CCCC2 returned Sfp inh 4.5µM*, VDR inh 5%, rTrxR1 inhibitor 1%[57.1 µM], PLK1 PBD block -14%, TrxR1 substrate 6%[57.1 µM] and IDH1 R132H inh 3%.
NC(=O)c1sc2nc3c(cc2c1N)CCCCCC3 was read as Sfp inh 32µM*, VDR inh -6%, rTrxR1 inhibitor 0%[11.4 µM], PLK1 PBD block inconclusive, TrxR1 substrate 10%[57.1 µM] and IDH1 R132H inh 4%.
O=C(O)c1cc(Br)ccn1 was read as Sfp inh 35µM*, VDR inh -9%, rTrxR1 inhibitor 5%[57.1 µM], PLK1 PBD block -4%, TrxR1 substrate 5%[57.1 µM] and IDH1 R132H inh 10%.
`COc1cc(NC(=S)Nc2cccc(C)n2)cc(OC)c1OC` gave Sfp inh 20%, VDR inh inconclusive, rTrxR1 inhibitor inconclusive, PLK1 PBD block -1%, TrxR1 substrate 4% and IDH1 R132H inh 7%.
`O=C(C1CCCN(c2ncnc3c2nc2n3CCCCC2)C1)N1CCN(c2ccc(F)cc2)CC1` (stereo not drawn) gave Sfp inh 18%, VDR inh -9%, rTrxR1 inhibitor 14%, PLK1 PBD block 27µM*, TrxR1 substrate 5% and IDH1 R132H inh 0%.
`CCOC(=O)CCC(=O)Nc1cc(S(=O)(=O)N2CCOCC2)ccc1N1CCCCC1` gave VDR inh 15%, rTrxR1 inhibitor 22%, PLK1 PBD block -1%, TrxR1 substrate 4% and IDH1 R132H inh 2%.

High-throughput results: PubChem, National Center for Advancing Translational Sciences (NCATS)
